Data from ChEMBL document CHEMBL3988442, “University of Dundee, Small-Polar-MMV Screening Library” (2021).
For some of these results: Measured potencies and affinities stand elsewhere.

Tests used:
Parameters in all cases: scale not given: direction of the effect not stated beside the values
[1] = molecular target: Protein translocase subunit SecA (Escherichia coli (strain K12)) (UniProt P10408); test: Assay to Identify E. coli SecA ATPase Inhibitors; assay type: functional; details: 30 µM
[2] = molecular target: T1, Ubiquitin-activating enzyme e1, putative (Leishmania donovani (strain BPK282A1)) (UniProt E9BSI1); test: Leishmania donovani Ubiquitin Activating Enzyme (LdE1); assay type: functional; details: 30 µM
T1 sequence (whole entry): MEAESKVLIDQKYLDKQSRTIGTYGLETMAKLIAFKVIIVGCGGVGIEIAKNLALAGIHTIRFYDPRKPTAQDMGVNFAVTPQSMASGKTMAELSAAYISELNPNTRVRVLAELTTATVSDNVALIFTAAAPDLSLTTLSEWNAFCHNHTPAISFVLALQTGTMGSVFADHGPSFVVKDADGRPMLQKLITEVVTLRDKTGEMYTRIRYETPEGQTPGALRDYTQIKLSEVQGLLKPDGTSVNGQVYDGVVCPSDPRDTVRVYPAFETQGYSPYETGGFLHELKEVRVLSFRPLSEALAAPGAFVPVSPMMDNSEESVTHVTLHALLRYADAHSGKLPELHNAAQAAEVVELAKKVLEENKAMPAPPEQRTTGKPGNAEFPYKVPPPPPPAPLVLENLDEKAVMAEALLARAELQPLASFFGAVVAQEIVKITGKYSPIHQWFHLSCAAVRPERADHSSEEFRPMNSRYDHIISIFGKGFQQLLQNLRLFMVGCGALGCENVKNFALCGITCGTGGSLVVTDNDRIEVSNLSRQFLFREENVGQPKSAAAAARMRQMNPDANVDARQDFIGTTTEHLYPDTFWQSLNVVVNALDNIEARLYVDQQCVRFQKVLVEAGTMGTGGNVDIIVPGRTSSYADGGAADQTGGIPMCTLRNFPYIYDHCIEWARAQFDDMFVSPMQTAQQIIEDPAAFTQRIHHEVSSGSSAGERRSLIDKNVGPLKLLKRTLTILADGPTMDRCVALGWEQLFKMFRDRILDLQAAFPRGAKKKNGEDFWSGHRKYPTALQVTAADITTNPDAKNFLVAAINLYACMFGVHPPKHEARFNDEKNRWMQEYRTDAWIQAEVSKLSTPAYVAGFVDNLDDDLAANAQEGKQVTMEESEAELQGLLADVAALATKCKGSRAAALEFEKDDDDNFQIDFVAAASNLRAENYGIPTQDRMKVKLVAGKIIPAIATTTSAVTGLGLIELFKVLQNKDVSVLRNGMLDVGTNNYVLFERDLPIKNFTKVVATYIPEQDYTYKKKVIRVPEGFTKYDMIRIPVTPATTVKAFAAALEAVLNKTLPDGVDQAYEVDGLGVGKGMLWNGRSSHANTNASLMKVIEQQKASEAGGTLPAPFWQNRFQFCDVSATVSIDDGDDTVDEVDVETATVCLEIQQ

[3] = molecular target: AMP-activated protein kinase, AMPK (Homo sapiens) (UniProt P54646+O43741+P54619+Q9UGJ0+Q9Y478+Q13131+Q9UGI9); test: AMP-dependent Kinase enzyme assay. An in vitro enzyme assay that detects ADP turnover that is directly proportional to AMPK activity. This uses naive AMPK that is activated during the assay with MK-8722; assay type: functional; details: 30 µM
[4] = molecular target: Sialic acid-binding Ig-like lectin 9 (Homo sapiens) (UniProt Q9Y336); test: Hs-Siglec9 ALPHAscreen SOP 20170721; details: 10 µM
Trypanosoma cruzi = test: Trypanosoma cruzi phosphomannomutase and mannose-1-phosphate guanylyltransferase assay; assay type: functional; details: 10 µM
[5] = molecular target: T2, Arginase-2, mitochondrial (Homo sapiens) (UniProt P78540); test: in vitro enzyme assay to detect the production of urea directly proportional to the activity of Arginase II; assay type: functional; details: 33.3 µM; note: in the data most compounds retested in dose-response had high values
T2 sequence (whole entry): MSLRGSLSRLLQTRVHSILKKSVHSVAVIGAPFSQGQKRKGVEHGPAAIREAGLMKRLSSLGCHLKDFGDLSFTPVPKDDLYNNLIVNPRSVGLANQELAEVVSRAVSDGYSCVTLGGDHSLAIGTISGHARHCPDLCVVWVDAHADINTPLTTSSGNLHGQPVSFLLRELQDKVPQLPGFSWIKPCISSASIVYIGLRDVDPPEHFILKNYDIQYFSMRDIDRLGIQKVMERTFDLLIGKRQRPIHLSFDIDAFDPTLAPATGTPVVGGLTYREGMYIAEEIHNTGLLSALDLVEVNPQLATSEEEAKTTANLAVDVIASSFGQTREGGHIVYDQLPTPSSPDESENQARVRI

[6] = molecular target: T3, Proteasome subunit beta (Trypanosoma cruzi) (UniProt O96673); test: Trypanosoma cruzi proteasome chymotrypsin-like activity (TcProtChymo) assay.; note: in the data most compounds retested in dose-response had high values; assay type: functional; details: 9.37 µM
T3 sequence (whole entry): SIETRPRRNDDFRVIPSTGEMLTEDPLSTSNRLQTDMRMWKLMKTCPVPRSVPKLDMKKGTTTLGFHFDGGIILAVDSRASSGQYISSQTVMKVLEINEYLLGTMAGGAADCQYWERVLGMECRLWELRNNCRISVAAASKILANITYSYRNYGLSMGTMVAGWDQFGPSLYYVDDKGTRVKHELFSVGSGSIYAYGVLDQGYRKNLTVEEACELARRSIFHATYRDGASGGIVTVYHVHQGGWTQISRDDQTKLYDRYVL

Homo sapiens = species on record: Homo sapiens; test: To identify inhibition of the IFN signalling (Jak-Stat) pathway via expression of an eGFP reporter gene under the control of an IFN-stimulated response element (ISRE) containing MxA promoter.; assay type: functional; details: 30 µM
[7] = molecular target: T4, Tyrosyl-tRNA synthetase, putative (Trypanosoma cruzi (strain CL Brener)) (UniProt Q4DSP6); test: Trypanosoma cruzi tyrosyl tRNA synthetase (TcYRS) _High Tyrosine SOP; assay type: functional; details: 30 µM; note: in the data most compounds retested in dose-response had high values
T4 sequence (whole entry): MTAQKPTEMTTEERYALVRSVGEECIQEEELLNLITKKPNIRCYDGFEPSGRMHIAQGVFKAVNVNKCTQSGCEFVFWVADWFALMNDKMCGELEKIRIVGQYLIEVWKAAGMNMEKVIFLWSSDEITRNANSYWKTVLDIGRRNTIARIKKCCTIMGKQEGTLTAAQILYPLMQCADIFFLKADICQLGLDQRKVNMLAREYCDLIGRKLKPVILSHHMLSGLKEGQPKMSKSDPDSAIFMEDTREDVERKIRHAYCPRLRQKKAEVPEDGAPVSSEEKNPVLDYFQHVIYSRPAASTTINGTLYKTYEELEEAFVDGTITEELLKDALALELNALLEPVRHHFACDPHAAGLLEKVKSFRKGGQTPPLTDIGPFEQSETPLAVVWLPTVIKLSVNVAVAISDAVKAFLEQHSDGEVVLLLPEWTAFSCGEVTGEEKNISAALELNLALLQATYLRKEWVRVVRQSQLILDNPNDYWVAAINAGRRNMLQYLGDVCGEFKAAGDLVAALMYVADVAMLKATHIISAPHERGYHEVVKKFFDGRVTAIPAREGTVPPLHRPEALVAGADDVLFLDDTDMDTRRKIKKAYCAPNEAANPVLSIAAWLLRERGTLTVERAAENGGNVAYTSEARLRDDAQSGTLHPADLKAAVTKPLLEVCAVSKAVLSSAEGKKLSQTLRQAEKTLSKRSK

[8] = molecular target: T4, Tyrosyl-tRNA synthetase, putative (Trypanosoma cruzi (strain CL Brener)); test: Trypanosoma cruzi tyrosyl tRNA synthetase (TcYRS) SOP; assay type: functional; details: 30 µM
[9] = molecular target: Chromo domain-containing protein 1 (Saccharomyces cerevisiae (strain ATCC 204508 / S288c) (Baker's yeast)) (UniProt P32657); test: ScCHD-1 Enzyme Inhibition Assay; assay type: functional; details: 30 µM; note: in the data most compounds retested in dose-response had high values
Sequence of Chromo domain-containing protein 1 (Saccharomyces cerevisiae (strain ATCC 204508 / S288c) (Baker's yeast)) (P32657 whole entry, the tested form may be a part): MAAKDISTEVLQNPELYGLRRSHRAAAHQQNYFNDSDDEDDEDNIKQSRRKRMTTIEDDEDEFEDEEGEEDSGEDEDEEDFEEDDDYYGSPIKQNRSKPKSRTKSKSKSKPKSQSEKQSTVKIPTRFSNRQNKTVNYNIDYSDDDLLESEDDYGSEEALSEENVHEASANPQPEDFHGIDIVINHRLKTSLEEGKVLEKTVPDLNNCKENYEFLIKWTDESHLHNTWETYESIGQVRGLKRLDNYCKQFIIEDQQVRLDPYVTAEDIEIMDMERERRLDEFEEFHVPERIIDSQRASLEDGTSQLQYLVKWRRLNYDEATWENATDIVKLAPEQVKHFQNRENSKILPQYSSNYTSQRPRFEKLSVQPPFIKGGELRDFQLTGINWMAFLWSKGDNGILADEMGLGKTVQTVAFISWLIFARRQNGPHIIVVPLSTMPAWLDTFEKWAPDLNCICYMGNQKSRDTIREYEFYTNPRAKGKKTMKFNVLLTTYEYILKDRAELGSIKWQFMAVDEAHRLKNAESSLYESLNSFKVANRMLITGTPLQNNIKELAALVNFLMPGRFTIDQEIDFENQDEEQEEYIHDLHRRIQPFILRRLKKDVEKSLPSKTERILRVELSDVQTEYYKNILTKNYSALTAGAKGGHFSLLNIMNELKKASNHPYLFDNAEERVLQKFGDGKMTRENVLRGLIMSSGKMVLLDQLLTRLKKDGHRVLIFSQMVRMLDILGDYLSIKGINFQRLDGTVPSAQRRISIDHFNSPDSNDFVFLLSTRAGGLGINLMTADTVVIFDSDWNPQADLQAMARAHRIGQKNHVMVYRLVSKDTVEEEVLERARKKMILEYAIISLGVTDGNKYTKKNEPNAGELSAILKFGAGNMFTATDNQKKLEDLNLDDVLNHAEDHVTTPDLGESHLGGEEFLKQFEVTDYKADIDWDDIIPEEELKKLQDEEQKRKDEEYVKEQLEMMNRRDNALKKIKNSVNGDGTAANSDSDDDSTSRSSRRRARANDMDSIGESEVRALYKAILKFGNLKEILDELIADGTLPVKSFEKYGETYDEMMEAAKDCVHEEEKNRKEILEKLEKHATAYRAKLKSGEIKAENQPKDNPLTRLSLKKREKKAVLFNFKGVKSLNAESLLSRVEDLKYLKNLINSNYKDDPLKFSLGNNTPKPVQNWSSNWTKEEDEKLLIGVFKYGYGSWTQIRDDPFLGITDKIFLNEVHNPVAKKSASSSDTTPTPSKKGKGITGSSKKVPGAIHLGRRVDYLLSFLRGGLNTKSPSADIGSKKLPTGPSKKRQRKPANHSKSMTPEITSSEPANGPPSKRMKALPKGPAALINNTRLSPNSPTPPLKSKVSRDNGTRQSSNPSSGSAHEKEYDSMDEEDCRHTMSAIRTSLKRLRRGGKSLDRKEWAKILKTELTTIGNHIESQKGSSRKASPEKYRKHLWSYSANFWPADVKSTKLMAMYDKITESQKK

Sequence of Protein translocase subunit SecA (Escherichia coli (strain K12)) (P10408 whole entry): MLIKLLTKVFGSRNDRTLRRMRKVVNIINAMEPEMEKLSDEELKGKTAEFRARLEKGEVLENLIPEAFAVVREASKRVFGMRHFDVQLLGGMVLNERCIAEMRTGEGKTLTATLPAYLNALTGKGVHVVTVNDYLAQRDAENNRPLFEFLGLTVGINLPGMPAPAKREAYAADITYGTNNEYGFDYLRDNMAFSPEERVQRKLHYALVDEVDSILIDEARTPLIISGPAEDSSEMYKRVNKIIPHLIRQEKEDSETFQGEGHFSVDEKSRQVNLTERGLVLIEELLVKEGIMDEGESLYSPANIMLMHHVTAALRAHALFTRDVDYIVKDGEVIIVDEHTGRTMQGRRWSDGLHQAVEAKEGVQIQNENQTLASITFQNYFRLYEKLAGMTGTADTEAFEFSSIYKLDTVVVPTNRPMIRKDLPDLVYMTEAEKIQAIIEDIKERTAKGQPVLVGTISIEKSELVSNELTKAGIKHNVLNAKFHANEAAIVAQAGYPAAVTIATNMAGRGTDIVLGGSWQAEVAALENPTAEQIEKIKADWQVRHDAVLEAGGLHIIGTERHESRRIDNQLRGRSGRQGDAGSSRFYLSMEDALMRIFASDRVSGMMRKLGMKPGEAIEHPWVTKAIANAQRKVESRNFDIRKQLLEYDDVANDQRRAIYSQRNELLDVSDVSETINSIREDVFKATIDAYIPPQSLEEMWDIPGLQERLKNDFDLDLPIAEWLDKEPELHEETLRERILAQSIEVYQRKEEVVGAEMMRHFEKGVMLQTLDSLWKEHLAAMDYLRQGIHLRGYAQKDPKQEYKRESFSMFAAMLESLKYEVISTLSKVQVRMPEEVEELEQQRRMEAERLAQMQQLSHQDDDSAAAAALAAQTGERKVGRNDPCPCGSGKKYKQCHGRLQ
Sequence of Sialic acid-binding Ig-like lectin 9 (Homo sapiens) (Q9Y336 whole entry): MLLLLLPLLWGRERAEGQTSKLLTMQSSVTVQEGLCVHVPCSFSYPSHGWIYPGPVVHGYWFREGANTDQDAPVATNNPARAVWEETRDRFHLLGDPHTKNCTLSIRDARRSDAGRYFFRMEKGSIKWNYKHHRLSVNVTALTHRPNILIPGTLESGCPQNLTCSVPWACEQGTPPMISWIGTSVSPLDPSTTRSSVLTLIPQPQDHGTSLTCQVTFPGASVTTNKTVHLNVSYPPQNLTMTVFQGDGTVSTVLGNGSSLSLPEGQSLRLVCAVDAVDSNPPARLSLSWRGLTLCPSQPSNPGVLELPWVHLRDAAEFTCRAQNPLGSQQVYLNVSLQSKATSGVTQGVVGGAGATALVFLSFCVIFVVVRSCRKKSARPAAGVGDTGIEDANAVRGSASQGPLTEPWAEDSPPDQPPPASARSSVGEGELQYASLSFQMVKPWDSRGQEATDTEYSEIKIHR

SMILES | Percent Effect [1] [%] | Percent Effect [2] [%] | Percent Effect [3] [%] | Percent Effect [4] [%] | Percent Effect (Trypanosoma cruzi) [%] | Percent Effect [5] [%] | Percent Effect [6] [%] | Percent Effect (Homo sapiens) [%] | Percent Effect [7] [%] | Percent Effect [8] [%] | Percent Effect [9] [%]
NS(=O)(=O)CCNC(=O)c1nnn(-c2ccc(F)cc2)c1C1CC1 | -0.864 | 8.11 | -3.7 | 0.877 | 3.91 | 14.6 | 19.5 | -4.31 | 9.9 | 15.8 | -4.04
CCOCC(=O)N1C[C@@H]2COC[C@H](c3nc(C)no3)[C@@H]2C1 | -1.23 | -5.41 | 5.84 | -1.1 | 0.586 | 2.5 | 9.21 | 1.97 | -15.8 | -1.22 | -2.33
CC(C)c1cc(NC(=O)c2ccc(NC3CC3)nc2)[nH]n1 | -5.31 | 13 | 111 | 10.4 | 8.24 | -6.05 | 11.5 | -1.61 | 7.77 | 24.4 | -8.09
O=C(C1CCOCC1)N1C[C@@H]2[C@@H](C1)OCC(=O)N2CC1CC1 | -1.53 | -192 | 0.601 | -6.86 | -19.1 | 0.319 | 19.2 | -0.484 | -222 | -451 | -3.21
O=C(Nc1ncn(CC(=O)N2CCCCCC2)n1)C1CCCO1 (stereo not given) | -2.31 | 7.89 | 0.569 | 1.68 | -6.39 | 4.6 | 1 | 17.6 | 2.45 | 9.76 | -1.04
Cc1ccc(NC(C)C(=O)NCc2cccs2)cc1C (stereo not given) | -1.89 | 16.4 | 6.74 | 8.58 | 0.196 | -4.54 | 17.8 | 21.3 | -1.07 | 20 | -5.22
CCn1cnnc1C1CCN(C(=O)c2cccc3c2ccn3C)CC1 | -5.72 | 18.2 | -2.51 | 0.647 | 3.37 | -4.63 | 7.43 | -1.75 | 7.77 | 24.4 | -13.2
CC(C)OCc1ncn2c1CN(Cc1cccs1)CCC2 | -1.74 | -2.7 | -26.4 | 0.954 | -2.25 | -2.23 | 9.04 | 12.4 | -2.16 | 2.56 | -2.17
CCc1nnc2n1CCN(CCS(=O)(=O)c1ccccc1)C2 | -7.25 | 13 | 6.16 | 15.6 | -3.37 | 1.07 | -2.87 | 4.97 | 0.971 | 7.32 | -3.89
Cc1cccc(Cn2c3c(ccc2=O)CCN(Cc2ccoc2)CC3)n1 | -0.765 | 8.22 | -3.21 | 11.9 | 7.54 | -14 | 10.5 | 6.67 | 4.17 | 6.17 | -3.8
COc1cc(N2CC[C@H](O)[C@@H]2Cc2cnn(C)c2)ncn1 | -0.518 | 10.8 | 1.19 | -5.15 | -3.62 | 8.6 | 19.2 | -8.64 | 3.24 | 10.3 | -2.09
CSCc1cccc(S(=O)(=O)N2CCC(C)CC2)c1 | -5.58 | -4 | 7.56 | 1.46 | -5.5 | -5.11 | 7.39 | 27.8 | -11.6 | -10.3 | -6.13
Cc1ccc(=O)n(CC2(O)CCN(Cc3cc(C)c(O)c(C)c3)CC2)n1 | -6.97 | 23 | -6.19 | 7.09 | 6.52 | -2.55 | 13.3 | -3.64 | 2.15 | 14.3 | 45.6
O=C(NCCCN1CCOCC1)Nc1cnc2cc(Cl)ccc2c1O | 0.589 | 17.6 | 9.55 | -8.53 | -3.16 | -5.34 | 12.8 | 31.9 | 0 | 1.3 | -6.01
CC(C)C(C(=O)N1CCN(c2ccncc2)CC1)n1cncn1 (stereo not given) | -5.41 | 15.6 | -0.644 | 10.9 | 6.98 | -34.5 | 11.8 | 8.3 | 4.3 | 13.6 | -7.32
COCCCN1CCc2cncnc2C1 | -2.65 | 5.06 | -237 | 6.45 | 9.35 | 2.66 | 8.27 | -13.7 | 5.42 | 8.86 | -6.93
COc1ccc(CCN2CCCC2Cn2nc(C)nc2C)cc1 (stereo not given) | -3.93 | 10.1 | -5.37 | -5.48 | -0.85 | 6.46 | 6.31 | 26.4 | 6.4 | 8.86 | -5.44
Cc1ccc(C(=O)NS(=O)(=O)c2cc(Cl)ccc2Cl)c(=O)[nH]1 | -2.59 | 5.41 | -4.48 | 13.3 | 4.18 | -2.4 | 4.67 | 32 | 5.94 | 23.2 | -3.61
CNC(=O)c1ccc(OC2CCN(S(C)(=O)=O)CC2)c(Cl)c1 | -2.46 | 4.17 | -2.06 | -2.97 | 0.68 | 2.65 | 14.7 | 24.7 | 6.32 | 10.3 | -2.92
OCCOCCN1CCCC1c1nc2cc(F)ccc2[nH]1 (stereo not given) | 7.36 | 21.9 | -1.73 | -1.07 | -13.1 | -2.4 | 14.3 | 9.67 | 11.5 | 18.5 | -1.92
